Most compounds without a hit are left out; they make up all but 17% or so of the library.
TDP1 cell noCPT: qHTS for Inhibitors of human tyrosyl-DNA phosphodiesterase 1 (TDP1): qHTS in cells in absence of CPT | actives 15% (n = 420,000) | DT40 Tdp1-/- hTDP1 cells, no CPT, ATP luminescence, 48 h | Potency, µM (doses to about 46.2 µM), for the others: top-dose activity change, negative = growth inhibition, actives largely listed as inhibitors; note: % is set by controls: 0 for no effect and ±100 for the full control effect; nearly all actives have a fitted effect of over 55% in size
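Compound effects on proliferation are scored in DT40 Tdp1-/-;hTDP1 cells in the absence of CPT. ATP levels (CellTiter-Glo luminescence) are recorded after a ≥48 hr, 37 °C incubation.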
DT40 TDP1 CPT: growth inhibition of DT40 Tdp1-/-;hTDP1 cells with camptothecin (screen for TDP1 inhibitors) | Potency, µM (highest dose often 46.2 µM), inactives show at the top dose activity change, negative = growth inhibition, actives largely listed as inhibitors | actives 12% (n = 420,000) | AID 686979 | chicken DT40 Tdp1-/-;hTDP1 cells + 20 nM CPT, ATP luminescence, 48 h; note: % is set by controls: 0 for no effect and ±100 for the full control effect; nearly all actives have a fitted effect of over 55% in size
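Chicken DT40 Tdp1-/- cells complemented with human TDP1, 400 cells/well, exposed to compounds plus 20 nM camptothecin for at least 48 h at 37 C; viability read as ATP content by CellTiter-Glo luminescence.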
ClpP mod: qHTS Assay for Activators of ClpP; Potency, µM (top dose mostly 57.5 µM), for the others: at the top dose activity change, negative = active; actives 1.9% (n = 340,000); ATP-dependent Clp protease proteolytic subunit (Bacillus subtilis (strain 168)), P80244; purified B. subtilis ClpP, FRET peptide cleavage, 20 min; active = well fitted falling curve with a large enough effect; inconclusive = small, poorly fitted or top-dose-only effect; inactive = no such curve, though single readings can be large or run the other way; note: the source files actives as falling curves though it sought activators and does not explain the sign; nearly all actives have a fitted effect of over 65% in size
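FRET quenching reversal measured ClpP activation: 10 microg/mL B. subtilis ClpP at pH 8 with the FRET-FV decapeptide, read at 430 nm after 320 nm excitation. The 20-min minus 0-min signal was scaled between DMSO/no-enzyme wells and ADEP (5.8 microM final).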
TDP1 block: blocks human tyrosyl-DNA phosphodiesterase 1; Q9NUW8; recombinant TDP1, AlphaScreen DNA substrate cleavage; Potency, µM (highest dose often 130 µM), for the others: at the highest dose activity change, negative = inhibition, most hits filed as inhibitors; actives 0.28% (n = 350,000); AID 485290; note: % is set by controls: 0 for no effect and ±100 for the full control effect; nearly all actives have a fitted effect of over 40% in size
Target sequence (Q9NUW8 whole entry, looked up): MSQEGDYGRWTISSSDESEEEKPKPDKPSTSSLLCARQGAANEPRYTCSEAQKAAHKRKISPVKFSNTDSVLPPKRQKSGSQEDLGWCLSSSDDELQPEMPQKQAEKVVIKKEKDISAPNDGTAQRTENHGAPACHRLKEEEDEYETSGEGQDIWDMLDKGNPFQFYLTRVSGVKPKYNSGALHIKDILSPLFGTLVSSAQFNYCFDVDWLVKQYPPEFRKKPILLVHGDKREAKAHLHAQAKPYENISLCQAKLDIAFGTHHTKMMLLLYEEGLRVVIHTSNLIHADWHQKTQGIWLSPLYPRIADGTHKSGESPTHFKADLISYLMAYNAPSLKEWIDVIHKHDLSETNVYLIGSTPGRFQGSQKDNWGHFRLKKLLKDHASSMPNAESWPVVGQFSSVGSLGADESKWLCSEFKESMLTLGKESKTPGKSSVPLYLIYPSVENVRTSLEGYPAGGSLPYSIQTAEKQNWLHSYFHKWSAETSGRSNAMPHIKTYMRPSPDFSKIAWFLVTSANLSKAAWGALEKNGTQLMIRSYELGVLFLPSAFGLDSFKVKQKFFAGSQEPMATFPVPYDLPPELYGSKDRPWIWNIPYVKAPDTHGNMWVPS
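E. coli-derived human Tdp1, 1 nM final. Cpd preinc 15 min RT; substrate 15 nM final, 5 min RT; AS bead mix 10 ug/ml final, 10 min RT. Signal loss = tyrosine-FITC cleavage. No-enzyme wells = max signal.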
* marks the source's active call; other numbers are inactive results; ? = inconclusive; . = no result shown; ! = not confirmed by another sample; [ ] = another dose, or the depositor's remark. Unless noted, calls come from the whole dose curve; as a rule, active = well fitted curve in the direction sought with a large enough effect; inconclusive = small, poorly fitted or top-dose-only effect, or another doubt; inactive = no such curve, though single readings can be large; an effect the other way counts as inactive or inconclusive. Potency is the fitted concentration of half-maximal effect.

SMILES	TDP1 cell noCPT	DT40 TDP1 CPT	ClpP mod	TDP1 block
O=C(NCc1nnc(-c2nc3ccccc3[nH]2)o1)C1CCCCC1	.	.	.	0%
O=c1c(-c2cccnc2)nc2ccccc2n1C(c1ccccn1)c1nc2ccccc2[nH]1 (centres undefined)	-28%	?	5%	.
COC(=O)C[C@H]1C=C[C@H](NC(=O)Nc2ccccc2F)[C@@H](CO)O1	3%	1%	-2%	.
CCCC(=O)Nc1cccc(OCc2cc(=O)n3cccc(C)c3n2)c1	-27%	-23%	-8%	8%
CCN(c1ccccc1)S(=O)(=O)c1ccc(Cl)c(NC(=O)CN2CCN(C)CC2)c1	-8%	?	3%	1%
O=S(=O)(c1ccc(Oc2ncnc3scc(-c4ccccc4)c23)cc1)N1CCOCC1	18µM*	23µM*	3%	4%
Cc1cccc(CC(=O)N2CC(=O)Nc3ccc(Br)cc3C2c2ccc(F)cc2)c1 (centres undefined)	?	?	-3%	6%
COc1ccc(OC)c(-c2csc(NC(=O)Cc3ccccc3OC)n2)c1	?	-18%	-2%	4%[0.0935 µM]
COc1ccc(NC(=O)CN2C(=O)c3ccccc3S2(=O)=O)cc1OC	1%	1%	.	9%
CCc1nc(SCc2ccc(OCC(C)C)cc2)n[nH]1	?	4.6µM*	.	1%
O=C(c1ccccc1)c1ccc(-n2ccnc2)c([N+](=O)[O-])c1	21µM*	-26%	.	13%
CCCCOC(=O)c1cc(=O)[nH]c(=O)[nH]1	-1%	20%	-2%	1%
Cc1ccc(-c2nc3c(c(=O)[nH]c(=O)n3Cc3ccccc3)n2Cc2ccccc2)o1	?	?	-2%	5%
COc1ccc(N2CC(C(=O)Nc3ccccc3N3CCCC3)CC2=O)c(OC)c1 (centres undefined)	4.6µM*	2.9µM*	-9%	-9%
O=C(Cn1sc2ccccc2c1=O)Nc1ccccc1	2.1µM*	2.3µM*	-2%	.
COc1ccc(-c2cccc(NS(=O)(=O)c3ccc(C)s3)c2)nn1	16µM*	15µM*	-3%	5%
CC1CCN(c2ccccc2NC(=S)NC(=O)c2ccco2)CC1	29µM*	?	-2%	.
Cc1cccc(CNC(=O)c2cccc(NC(=O)N3CCSc4ncccc43)c2)c1	?	15µM*	-18%	8%
COc1ccc(NC(=O)CSc2nc3ncccc3[nH]2)cc1OC	3%	?	1%	4%
C=CCOc1cccn2c(N(C)C(=O)c3ccc(OC)cc3)c(CC)nc12	-22%	?	-2%	.
Cc1ccc(NC(=O)Cn2c(=O)n(CCCCC(=O)NCCc3ccccc3)c(=O)c3ccccc32)c(C)c1	-24%	-20%	0%	3%
COc1ccc([C@@H]2CC=C(C(=O)O)[C@H](c3ccc(C(C)(C)C)cc3)N2S(=O)(=O)c2ccc(C)cc2)cc1OC	15µM*	?	-1%	3%
CCOc1ccc(C(=O)Nc2ccccc2C#N)cc1[N+](=O)[O-]	?	16µM*	2%	3%
CCOC(=O)CSc1nc2cc3c(cc2c(=O)n1CCCC(=O)NCCc1ccc(OC)c(OC)c1)OCO3	13µM*	?	3%	5%
CCC1CCc2c(sc(NC(=O)C3c4ccccc4Oc4ccccc43)c2C(=O)OC)C1 (centres undefined)	10µM*	?	4%	2%
SMILES	TDP1 cell noCPT	DT40 TDP1 CPT	ClpP mod	TDP1 block
Cc1c(-c2nsc(NC(=O)c3ccc(Cl)cc3)n2)nnn1-c1ccc(C(C)C)cc1	9.2µM*	10µM*	25µM*	5%
Cc1cc(N)n(-c2ccccn2)n1	-11%	2%	1%	4%
Cc1csc2ncnc(NCCc3ccccn3)c12	3.7µM*	6.5µM*	0%	6%
Oc1ccccc1Nc1nc(-c2ccccc2O)nc2ccccc12	-30%	-2%	.	.
CC(=O)c1cccc(NC(=O)CCCN2C(=O)COc3ccc(C)cc32)c1	?	18µM*	-4%	3%
COc1ccc(-c2sc3ccccc3c2-c2ccc(OC)cc2F)cc1	?	3%	4%	.
c1ccc2c(c1)ncc1nncn12	-20%	-6%	-15%	1%
Cc1ccc(-n2ncc(Br)c(Br)c2=O)cc1	3.7µM*	4.1µM*	1%	0%
Cc1ccccc1NC(=S)N/N=C/c1ccc(O)cc1O	9.2µM*	10µM*	.	7%
O=C(CCn1ccc2cc(S(=O)(=O)N3CCCC3)ccc21)NCc1cccc(F)c1	?	?	-4%	2%
COC(=O)c1cccc(NC(=O)/C=C/c2cccc([N+](=O)[O-])c2)c1	13µM*	?	-2%	1%
COc1ccccc1NC(=O)NC1(C(=O)N2CCC(C)CC2)CCCCC1	-3%	10%	0%	2%
CCN1CCN(CCCNC(=O)c2ccc3c(=O)n(CCc4ccccc4)c(=O)[nH]c3c2)CC1	?	-21%	.	2%[0.0935 µM]
COC(=O)CSc1nc2ncccc2[nH]1	1%	-2%	-6%	2%
COc1c(C)cc(C(=O)C2CCCN(Cc3cccc4nccnc34)C2)cc1C (centres undefined)	16µM*	?	2%	0%
C[C@@H]1CN(Cc2ccc3c(c2)CN(Cc2cn[nH]c2-c2ccccc2)CCO3)C[C@H](C)O1	-21%	4%[9.04 µM]	.	.
C[C@@H]1CN([C@H](C)CO)C(=O)CCCn2nncc2CO[C@@H]1CN(C)S(=O)(=O)c1ccc2c(c1)OCCCO2	-17%	-11%	1%	.
CCOc1ccc(CCNC(=O)COC(=O)c2cccs2)cc1OCC	-11%	-28%	-5%	2%
O=C(Nc1ccc(N2CCCCC2)cc1)c1ccc2ccccc2n1	?	?	-1%	12%
c1ccc(Nc2nc(-c3ccccc3)nc3ccccc23)cc1	0%	-16%	-19%	.
COc1ccc(N2CCN(C(=O)CSc3nc(-c4ccccc4)no3)CC2)cc1	-16%	-3%	0%	3%
Cc1cnc(C(=O)N2CCCC(C(=O)c3ccc(C(C)(C)C)cc3)C2)cn1 (centres undefined)	23µM*	?	.	.
Oc1c(CN2CCN(c3ccccn3)CC2)cc(Cl)c2cccnc12	3.7µM*	4.6µM*	2%	11%
COc1ccc(CCNC(=O)CCc2cn(Cc3ccccc3Cl)c3ccccc23)c(OC)c1	16µM*	?	-16%	10%
Cc1ccc(S(=O)(=O)N2[C@@H](c3cccc(Cl)c3)C(C(=O)OC(C)(C)C)=CC[C@H]2c2ccc(C(C)C)cc2)cc1	15µM*	?	-2%	.
CCCCNC(=O)c1nc(-c2cccnc2OC)oc1-c1ccc(Cl)cc1	23µM*	16µM*	4%	.
Cc1oc(-c2nc3ccccc3n2C)cc1C(=O)c1ccccc1	21µM*	16µM*	0%	4%[56.1 µM]
